Screening results: PubChem, University of Kansas High Throughput Screening Laboratory
mHTT-CaM PPI inh: disrupts binding of mutant huntingtin to calmodulin; inhibition, % at 15 µM; 3.6% of 190,000 active; AID 1671202; AlphaScreen His-mHTT/GST-CaM binding, luminescence;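 further: 0% = both proteins with DMSO and 100% = one protein alone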
Pf apPOL block: Pf-apPOL DNA polymerase inhibition | Recombinant Pf-apPOL, molecular beacon fluorescence, 1.5 h | inhibition, % at 10 µM | 0.25% of 210,000 active | AID 1794808
* = called active by the depositor; i = inactive; x = not tested or not shown. Many of the other results were omitted from the sample, so hits are more common in it than they were. No stated cut-off is given here; in the data, active means inhibition above about 50%; inactive means the rest.

SMILES | mHTT-CaM PPI inh | Pf apPOL block
COc1ccc(C2CC(=O)C3=C(C2)Nc2ccccc2NC3c2ccc(Cl)c([N+](=O)[O-])c2)cc1 (stereo unspecified) | 52* | -15
O=C(NCC1CCN(c2cc(-c3cccnc3)[nH]n2)CC1)c1ccc(F)c(F)c1 | 23 | 4
CC(C)CN1CCc2nc(N3CCOCC3)nc(Oc3ccccc3F)c2C1 | 22 | 0
COc1ccccc1N(CC(=O)NCc1ccco1)S(C)(=O)=O | 4 | -9
CN1CCCc2cc(C(CNC(=O)Cc3cccs3)N3CCOCC3)ccc21 (stereo unspecified) | 29 | -17
CC(=O)N(CN1C(=O)c2cccc([N+](=O)[O-])c2C1=O)c1ccc(Cl)c(Cl)c1 | 25 | -2
COc1ccc(Br)cc1/C=C(\C#N)c1nn(CCO)c(N)c1C#N | 47 | -1
Cc1ccccc1C(=O)CC(=O)c1ccccc1O | 50* | -2
O=C(Nc1ccc(Cl)cc1)c1cnn2c1NC(c1ccco1)CC2C(F)(F)F (stereo unspecified) | 9 | -2
CC(=O)Nc1ccc(C2C(C#N)=C(N)Oc3cc(N(C)C)ccc32)cc1 (stereo unspecified) | 15 | -3
COc1ccc(NC(=O)Cn2c(N)nc(C)c(C)c2=O)cc1 | 0 | 3
Nc1cc(Br)cc2cccnc12 | -5 | 6
Cc1cc(Cl)ccc1-n1c(CCC(=O)O)ccc1-c1cccs1 | 68* | -9
COc1cccc(C=C2Oc3c(ccc4c3CN(Cc3ccco3)CO4)C2=O)c1 | 20 | -32
COc1ccc(N2CC(c3nnc(NC(=O)c4cccc(Cl)c4)o3)CC2=O)cc1 (stereo unspecified) | 56* | -2
O=C(c1ccc2c(c1)OCO2)n1cccn1 | -1 | 66*
O=[N+]([O-])c1cc[n+]([O-])c(Br)c1 | -7 | x
COc1ccc(-c2noc(C3CCCN3C(=O)c3cccc(N(C)C)c3)n2)cc1 (stereo unspecified) | 5 | 6
COc1ccc(C2/C=C\C(c3ccc(OC)cc3)N(Cc3ccc(F)cc3)C(=O)C(=O)N2Cc2ccc(F)cc2)cc1 (stereo unspecified) | 38 | -6
COc1ccc(C(=O)N2CCc3c(c(C(=O)NCc4ccccc4)nn3C)C2)c(OC)c1 | 51* | -10
COc1cccc(NC(=O)Cn2c(-c3ccccc3F)nc3ccccc3c2=O)c1 | 4 | -1
CCCC(=O)Nc1nc(-c2ccccc2)cs1 | 4 | -6
C[C@H](c1ccccc1)N1C[C@H](COCc2ccccc2)Oc2cc(N3CC[C@H](N(C)C)C3)ccc2S1(=O)=O | -11 | -5
Cc1cc2nc(CN3CCN(c4cccc(Cl)c4)CC3)c(=O)[nH]c2cc1C | -7 | 0
C=CCSc1nnc2c(n1)OC(c1cccc(OC)c1)N(C(C)=O)c1ccccc1-2 (stereo unspecified) | 33 | 1
SMILES | mHTT-CaM PPI inh | Pf apPOL block
CCCOc1ccccc1/C=C1/N=C(c2ccccc2)OC1=O | -1 | -96
O=C(Nc1ccc(N2CCCC2)cc1)c1ccc(Br)o1 | 62* | 2
CN(C)Cc1c(O)ccc2c(-c3ccccc3)cc(=O)oc12 | 1 | 0
COc1ccc(Nc2nc(NN)nc(OCC(F)(F)F)n2)cc1 | 92* | x
Cc1cc2c(cc(C(=O)N3CCOCC3)n2CC2CCC2)s1 | 16 | -8
COc1ccccc1CCC(=O)N1CCCn2nc(-c3ccc(C)cc3)cc2C1 | 35 | -4
Cc1ccc(Cl)cc1NC(=O)CC(NCCCOC(C)C)C(=O)O (stereo unspecified) | -10 | -7
COc1ccccc1C1=NOC(C(=O)Nc2cccc(C(C)=O)c2)C1 (stereo unspecified) | -5 | -5
O=C1Nc2ccccc2CCC1NCc1ccccn1 (stereo unspecified) | 71* | -13
CCCc1[nH]nc(-c2ccccc2)c1NC(=O)C1CC1 | 13 | -6
O=C(/C=C/c1ccccc1)Nc1ccc(NC(=O)c2ccco2)cc1 | 10 | 4
Cc1sc2ccn(C)c(=O)c2c1C(=O)N1CCN(c2cccc(Cl)c2)CC1 | 96* | -1
O=C(c1cccc(F)c1)N1CCCC2(CC(c3ccccc3)=CO2)C1 (stereo unspecified) | 100* | -4
Cc1ccc(N2COc3ccc(Cl)cc3C2)cc1 | 64* | -5
COCCN1C(=O)C(=O)C(=C(O)c2ccccc2)C1c1cccc([N+](=O)[O-])c1 (stereo unspecified) | 0 | -2
C=CCn1c(=N)c(C(=O)NCc2cccnc2)cc2c(=O)n3cc(C)ccc3nc21 | -8 | 4
O=C1NC2(Nc3sc4c(c31)CCCC4)C(=O)Nc1ccccc12 (stereo unspecified) | 23 | 18
Cc1ccc(Nc2nc(-c3ccc([N+](=O)[O-])cc3)cs2)cc1C | 75* | -1
Cc1ccccc1CC(=O)N1CCCN(c2cc(-c3ccccc3)[nH]n2)CC1 | 61* | -8
COc1ccc(Oc2ccc([N+](=O)[O-])cc2C(=O)ON=C(N)c2ccc(C(F)(F)F)cc2)cc1 | x | 0
COc1ccc(C2CCCN2C(=O)c2cnn3cc(Br)cnc23)cc1 (stereo unspecified) | 14 | 9
Cc1nc2c(C(=O)NC3CCCCC3C)cnn2c(C)c1Cc1ccccc1 (stereo unspecified) | 16 | -8
CC1CC(=O)N(c2ccc(N3CCN(c4cccc(Cl)c4)CC3)c([N+](=O)[O-])c2)C1=O (stereo unspecified) | 46 | -14
COc1ccc([C@H]2C[C@@H](O)[C@H](n3cc(COC(=O)c4ccccc4)nn3)CN2Cc2cccs2)cc1 | -1 | 9
CN(C)c1ccc(C2CC(c3ccccc3)=NN2C(=O)c2ccc(F)cc2)cc1[N+](=O)[O-] (stereo unspecified) | 55* | -1
SMILES | mHTT-CaM PPI inh | Pf apPOL block
N#Cc1c(N=Cc2cccnc2)sc2c1CCCC2 | 55* | -5
Cc1sc2cc(C(=O)N3CCCCCC3)[nH]c2c1CN1CCOCC1 | 59* | -3
Cc1nn(CC(=O)N(C)C2CCCCC2)c(C)c1[N+](=O)[O-] | 3 | -5
Cn1cnc2ccc(-c3noc(-c4ccoc4)n3)cc21 | 2 | -2
Nc1ccccc1N=Cc1cc(Br)cc(Cl)c1O | 66* | 2
CC1=NN(c2ccc(Br)cc2)C(=O)/C1=C/c1ccc(N(C)C)cc1 | 37 | 3
CCCCSCCCNC(=O)CN1N=C(c2ccc(OC)cc2)CCC1=O | 16 | -9
Cc1cc(O)c(C(C)(C)C)cc1Sc1cc(C(C)(C)C)c(O)cc1C | 100* | x
O=C(O)c1cccc(NC2=CC(=NS(=O)(=O)c3ccc(F)cc3)c3ccccc3C2=O)c1 | 45 | 17
Clc1ccc(CSc2nc(NCc3ccco3)c3ccccc3n2)cc1 | 25 | -8
O=[N+]([O-])c1c(Cl)cc(O)c2c1C1C=CCC1C(c1ccc(Br)cc1)N2 (stereo unspecified) | 98* | -4
CC(=O)N1CC=C2C(C#N)=C(N)C(C#N)(C#N)C(c3cccc(Cl)c3)C2C1 (stereo unspecified) | 20 | -8
O=C1C(=Cc2ccco2)Oc2cc(OCc3ccc([N+](=O)[O-])cc3)ccc21 | 4 | 8
CCc1ccccc1NC(=O)NCc1ccnc(N2CCSCC2)c1 | -1 | 3
O=C(O)c1cccc(N=Cc2cccc([N+](=O)[O-])c2O)c1 | -3 | 83*
Cc1ccc(NC(=O)Cc2nc(-c3ccccc3)n[nH]2)cc1F | -4 | -6
CCc1nc(C(C)C)n2c(=O)n(CC#N)nc2c1C | -19 | 2
Cc1c(Cl)cccc1NC(=O)CCCCCN1C(=O)c2cccc([N+](=O)[O-])c2C1=O | -3 | 7
COc1ccc2nc(N3CCCC(C(=O)NCc4ccc(C)cc4)C3)sc2c1 (stereo unspecified) | 3 | -9
COc1ccc(CNC(=O)c2cc3n(n2)CCCN(Cc2cccc(C)c2)C3=O)c(OC)c1 | 29 | 0
COc1cccc(C(Nc2ccccn2)c2ccc3ccc(C)nc3c2O)c1OC (stereo unspecified) | 69* | -30
NS(=O)(=O)c1ccc(Nc2nc(-c3ccncc3)cs2)cc1 | 5 | -1
Cc1nc2c(C(=O)NCc3ccccn3)cnn2c(C)c1Cc1ccccc1 | 6 | -8
O=C(Nc1ccc(Cl)c(Cl)c1)c1cc(S(=O)(=O)NC2CCCCC2)ccc1F | 78* | -4
O=C(c1ccc(F)cc1)N1CCCC2(CC(c3cccnc3)=CO2)C1 (stereo unspecified) | 28 | 0
